# Shn3 3UTR inh – reduction of Shn3 3'UTR firefly luciferase signal, primary screen, Schnurri-3 inhibitor project, cell-based, Clone20 osteoblasts, set 2. 0.52% of 360,000 active. Clone20 osteoblast Shn3 3'UTR firefly luciferase, 24 h. inhibition, % at 12.5 µM;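 active = mean inhibition of at least 75% with every replicate also reaching 75%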;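 note: 0% = median of neutral control wells and 100% = pilot-screen positive control compound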
# 697 NFkB inh – inhibitors of PMA/ionomycin-induced NF-kB reporter, 697 cells, primary screen, B-cell NF-kB inhibitor project, cell-based, luminescence, uHTS; 697 B-cell NF-kB luciferase reporter, 16 h; inhibition, % at 4 µM; 0.33% of 330,000 active; AID 435022, 2010; in the data active = inhibition above about 35%
# Jurkat NFkB inh – inhibitors of induced NF-kB luciferase reporter, primary screen, TCR NF-kB activation inhibitor project, cell-based, luminescence, uHTS; Jurkat, PMA/ionomycin-induced NF-kB luciferase reporter; inhibition, % at 4 µM; 0.53% of 330,000 active; in the data active = inhibition above about 50%
# TAG inh – inhibitors of triacylglycerol accumulation, primary screen, cell-based, uHTS, fluorescence, H9c2; H9c2 cells, Nile Red lipid (TAG) fluorescence; cells loaded with 200 µM oleic acid; 0.66% of 230,000 active; inhibition, % at 12.5 µM;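 active = pattern-corrected inhibition of lipid staining of at least 50% with the nuclear-stain viability signal not falling by more than 50%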;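 note: 0% = DMSO wells and 100% = triacsin C control wells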
# aSyn 5UTR inh – MLPCN primary screen, SNCA 5' untranslated region | AID 1813, 2009 | alpha-synuclein 5'UTR reporter, inhibitor activity | 0.82% of 300,000 active | inhibition, % (tested at 7.5 µM); in the data active = inhibition above about 60%;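 note: H4 neuroglioblastoma cells stably carrying SNCA 5'UTR luciferase fusion; 0% = DMSO wells and 100% = positive control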
# Gli-Sufu antag – Gli-Sufu pathway antagonists, primary screen, luciferase luminescence, Sufu-KO-LIGHT cells, uHTS | 0.74% of 340,000 active | Sufu-KO-LIGHT fibroblasts, Gli luciferase reporter luminescence | inhibition, % at 5 µM;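 active = inhibition above about 55%, limit read from the data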;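 note: 0% = DMSO-treated cells and 100% = wells with medium but no cells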
# * marks the source's active call; other numbers are inactive results; ? = inconclusive; . = not tested or not shown. Rows were chosen to be rich in hits. Some 2.3% of all compounds tested hit in one or more screens of this group.
SMILES,Shn3 3UTR inh,697 NFkB inh,Jurkat NFkB inh,TAG inh,aSyn 5UTR inh,Gli-Sufu antag
CCOC(=O)C1(CCc2ccccc2)CCN(C(=O)C2=C(C)OCCO2)CC1,-13,-6,-20,.,-12,10
O=C(Nc1nc2cc3c(cc2s1)OCCO3)c1ccco1,53,-99,24,-8,66*,-15
COc1cccc2[nH]c3c(N4CCc5ccccc5C4)ncnc3c12,.,-5,-31,.,-39,14
CC(C)(C)c1cc[n+](C2=C([O-])c3ccccc3C(=O)/C2=N\S(=O)(=O)c2ccccc2)cc1,-9,-8,13,13,84*,0
O=C(CN1CCCCC1)Nc1cccc(Cl)c1Cl,-2,19,-6,6,-12,-48
Oc1ccc(CN2CCCCC2)c2cccnc12,79,-19,20,.,?,14
CCOC(=O)Cn1cc(/C=C(/C#N)C(=O)NC(C)C)c2ccccc21,10,0,-8,2,-3,-5
CCc1ccc(CNC(=O)Cc2ccc(NC(=O)C3=C(C)OCCS3)cc2)cc1,-15,-74,33,.,66*,-6
COc1ccc(S(=O)(=O)N(C)C[C@H]2OCCCC[C@@H](C)Oc3ccc(NC(=O)CCC(F)(F)F)cc3C(=O)N([C@H](C)CO)C[C@@H]2C)cc1,-23,.,.,9,.,.
C/C(=N/NC(=O)c1cnccn1)c1ccncc1,-6,11,1,-2,-5,-6
NNc1nc(Nc2ccc([N+](=O)[O-])cc2)nc(N2CCCCCC2)n1,14,-20,-14,26,-41,0
COc1ccc(/C=N/Nc2cc(C)nc3ccc(Br)cc23)cc1,93*,-7,31,.,100*,20
O=C(/C=C/c1ccc(Cl)cc1)c1ccc([N+](=O)[O-])o1,97*,-11,12,85,48,-18
CCN(C(=O)CSc1ncccc1C(=O)Oc1cccc([N+](=O)[O-])c1)c1cccc(C)c1,-16,22,-3,.,6,1
O=C(Nc1ccccn1)c1ccc(-c2ccccc2)cc1,13,-44,-94,3,63*,-49
O=c1c2c(nc3c(-c4ccc(Cl)cc4)c[nH]n13)CCCC2,40,-14,-3,21,66*,34
O=C(c1ccccc1Oc1ccc([N+](=O)[O-])cc1)N1CCOCC1,0,5,-9,-8,2,0
CCC(C)NC(=O)c1ccccc1NC(=O)Nc1ccccc1 (stereo not drawn),-6,17,-7,16,-12,-1
c1ccc(CN2CCN(c3ncnc4c3[nH]c3ccccc34)CC2)cc1,85,-25,22,-34,19,62*
CC[C@@H](C(=O)[C@@H](C)[C@@H](O)[C@H](C)[C@@H]1O[C@@H]([C@@H](CC)C(=O)O)CC[C@@H]1C)[C@H]1O[C@]2(C=C[C@@H](O)[C@]3(CC[C@@](C)([C@H]4CC[C@](O)(CC)[C@H](C)O4)O3)O2)[C@H](C)C[C@@H]1C,82,.,.,5,.,90*
O=C(NNc1c2ccccc2nc2ccccc12)c1ccc(Cl)cc1,-1,-2,-17,.,-80,10
Cc1ccc(OCCCCCCN2CCNCC2)c(Br)c1,11,-81,-110,-3,11,33
CC(=NNC(=S)N1CCN(C2CCCCCC2)CC1)c1ccccn1,93*,.,.,77,.,65*
Cc1ccc(C)c(S(=O)(=O)N2CCN(Cc3ccc(O)c4ncccc34)CC2)c1,91*,-42,16,.,74*,74*
Cc1ccc(NC(=O)N2CCCC2C(=O)Nc2ccc(-n3cnnn3)c(C)c2)cc1 (stereo not drawn),-17,26,3,-12,19,-20
SMILES,Shn3 3UTR inh,697 NFkB inh,Jurkat NFkB inh,TAG inh,aSyn 5UTR inh,Gli-Sufu antag
C/C(=N\NC(=O)c1ccccc1)c1nc2ccccc2n1C,-14,14,22,-9,62*,32
Clc1ccccc1CN1CCC(Cc2ccccc2)CC1,-7,13,-17,.,19,13
COc1ccc(-c2cc(C(=O)N(C)CC(=O)Nc3ccccc3C(F)(F)F)c3ccccc3n2)cc1OC,15,.,.,23,.,.
CN(C)c1nnc(-c2ccc(Cl)cc2)o1,-14,6,1,9,-41,-2
O=C(O)c1ccc2c3c(ncnc13)-c1ccccc1C2=O,.,9,5,.,107*,5
COc1cc(SC)ccc1C(=O)Nc1ncc(C)s1,41,-134,-67,6,98*,18
COc1ccc(C2/C=C\CN(C(=O)C3CC3)[C@H](Cc3ccccc3)C(=O)N2Cc2ccc(F)cc2)cc1 (stereo partly drawn),10,12,15,15,34,19
Cc1ccc(CN2C(=O)/C(=C\c3ccc(C(=O)NCc4cccnc4)cc3)Oc3ccccc32)cc1,.,29,-6,.,101*,.
CN(C)C1CCN(Cc2cc(COCc3ccccc3)c3cccnc3c2O)C1 (stereo not drawn),88*,-61,25,46,.,57*
N=c1n(Cc2ccc(Cl)cc2)c2ccccc2n1CC(O)COc1ccccc1 (stereo not drawn),86*,-13,19,73*,0,53
COc1ccc(/C=N/NC(=O)c2cnccn2)c(OC)c1OC,5,3,8,9,-1,5
CC(C)COCc1ccc(O)c2ncccc12,72,3,8,45,96*,21
O=C(Nc1ccc(N2CCOCC2)cc1)c1cnsn1,49,29,47,-2,106*,30
O=C(Nc1cccc(F)c1)c1cc(S(=O)(=O)NCCC2=CCCCC2)ccc1F,89*,-9,8,.,21,37
Cn1c(-c2ccccc2)cnc1SCC(=O)N1CCCCC1,21,-60,-43,-5,83*,17
CCSc1nnc(NC(=O)c2ccccn2)s1,-8,-114,-15,-1,67*,-5
Cc1ccc(OCC(O)Cn2c(=N)n(Cc3ccccc3)c3ccccc32)cc1 (stereo not drawn),81*,-46,11,.,6,27
CC1=NN(c2nc(-c3ccc(Cl)cc3)cs2)C(=O)C1,-4,-70,-42,14,-33,-4
O=C(NCc1cccs1)C1CC(c2ccccc2O)=NO1 (stereo not drawn),-12,3,18,.,-6,-34
COc1cccc2c(N/N=C/c3ccccc3)cc(C)nc12,-1,-16,-15,.,21,-5
COc1ccccc1N1CCN(C(=O)CSc2nc(C)c(Cc3ccccc3)c(=O)[nH]2)CC1,8,-26,12,.,31,9
c1ccc(C2=Nn3c(nnc3-c3ccncc3)SC2)cc1,-4,.,.,-17,25,-11
CN(C)CCCN(C(=O)CCc1ccccc1)c1nc2ccc(Br)cc2s1,-1,3,5,98*,-10,42
